From PubChem BioAssay AID2490 (National Center for Advancing Translational Sciences (NCATS), 2010)
Active and inactive are the calls of the source. Calls come from the whole dose curve.

The molecules below were run against Thyroid hormone receptor beta (Homo sapiens) (UniProt P10828) (assay: Secondary Confirmation Assay for Inhibitors of the Interaction of Thyroid Hormone Receptor and Steroid Receptor Coregulator 2, Texas Red Fluoroprobe). Settings: TRb LBD / Texas Red SRC2 peptide fluorescence polarization.
Thyroid hormone receptor beta (Homo sapiens), sequence (P10828 whole entry, looked up, the tested form may be a part): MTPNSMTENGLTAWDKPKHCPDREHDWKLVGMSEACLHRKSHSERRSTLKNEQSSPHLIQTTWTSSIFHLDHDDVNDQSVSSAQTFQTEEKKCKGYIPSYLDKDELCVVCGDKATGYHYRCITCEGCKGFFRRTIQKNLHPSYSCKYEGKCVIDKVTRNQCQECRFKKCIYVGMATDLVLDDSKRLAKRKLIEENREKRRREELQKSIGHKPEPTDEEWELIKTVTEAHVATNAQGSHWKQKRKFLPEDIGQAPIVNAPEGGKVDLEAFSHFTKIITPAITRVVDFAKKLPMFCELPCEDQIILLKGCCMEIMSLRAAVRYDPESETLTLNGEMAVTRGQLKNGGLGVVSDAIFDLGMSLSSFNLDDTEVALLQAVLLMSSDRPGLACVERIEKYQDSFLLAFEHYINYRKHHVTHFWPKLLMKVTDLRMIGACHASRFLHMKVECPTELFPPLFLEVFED
Source text: NIH Molecular Libraries Probe Production Network [MLPCN] NIH Chemical Genomics Center [NCGC] MLPCN Grant: DK058080 Assay Provider: R. Kip Guy, St. Jude Children's Research Hospital NCGC Assay Overview: Thyroid receptor (TR) regulates many homeostatic processes including basal metabolism, cardiovascular function, body weight, and lipid trafficking. TR modulators are potential therapeutics for obesity and hyperlipidemias but current thyroid analogs have undesirable side effects, particularly cardiac stimulation. To identify inhibitors that specifically prevent the interaction of TR with the steroid receptor coregulator 2 (SRC2), a fluorescence polarization assay was screened (Arnold et al., 2006). This assay detects the interaction of the ligand-binding domain of human TRb with a Texas Red labeled SRC2 peptide, corresponding to a 20 amino acid region of the nuclear receptor interaction domain. Small molecule inhibitors that block the interaction of TR and SRC2 are detected by a decrease in fluorescence polarization.
NCGC Assay Protocol Summary: Twenty uL/well 0.6 uM TRb and 20 nM Texas Red labeled SRC2-2 in protein buffer (20mM Tris hydrochloride, pH 7.4, 100mM NaCl, 10% glycerol, 1mM EDTA, 0.01% NP-40, 1mM DTT, 1uM T3 and 4% DMSO) was dispensed into black solid 384-well plates (Costar 3710) using a Biomek FX (Beckman Coulter) liquid handling system. Following transfer of 260 nL compound (ranging from 7 nM to 130 uM), the plates were incubated 3 hr at ambient temperature. The plates were read by an Envision (Perkin Elmer) to detect fluorescence polarization of SRC2 Texas Red (555 nm excitation and 632 nm emission). Arnold, L. A.; Estebanez-Perpina, E.; Togashi, M.; Shelat, A.; Ocasio, C. A.; McReynolds, A. C.; Nguyen, P.; Baxter, J. D.; Fletterick, R. J.; Webb, P.; Guy, R. K. A high-throughput screening method to identify small molecule inhibitors of thyroid hormone receptor coactivator binding. Sci STKE 2006, p 13.

Potency, active:
CS(=O)(=O)c1ccc(C(=O)OCC(=O)N2CCC(c3ccccc3)CC2)cc1[N+](=O)[O-] 6.2 µM
CCC(OC(=O)c1ccc(S(C)(=O)=O)c([N+](=O)[O-])c1)C(=O)NC1C2CC3CC(C2)CC1C3 (stereo not given) 1.1 µM
CC1CCN(C(=O)COC(=O)c2ccc(S(C)(=O)=O)c([N+](=O)[O-])c2)CC1 9.8 µM
CS(=O)(=O)c1ccc(C(=O)OCC(=O)N2CCc3ccccc32)cc1[N+](=O)[O-] 51.8 µM
CS(=O)(=O)c1ccc(-c2nc(C(=O)NC3C4CC5CC(C4)CC3C5)cs2)cc1[N+](=O)[O-] (stereo not given) 10.1 µM
CS(=O)(=O)c1ccc(C(=O)OCC(=O)NC2C3CC4CC(C3)CC2C4)cc1[N+](=O)[O-] (stereo not given) 1.6 µM
CS(=O)(=O)c1ccc(C(=O)OCC(=O)N2CCNc3ccccc32)cc1[N+](=O)[O-] 1.1 µM
CC(OC(=O)c1ccc(S(C)(=O)=O)c([N+](=O)[O-])c1)C(=O)NC1C2CC3CC(C2)CC1C3 (stereo not given) 1.4 µM
CS(=O)(=O)c1ccc(C(=O)NCC(=O)NC2C3CC4CC(C3)CC2C4)cc1[N+](=O)[O-] (stereo not given) 11.3 µM
CS(=O)(=O)c1ncc(C(=O)OCC(=O)NC2C3CC4CC(C3)CC2C4)cn1 (stereo not given) 3.2 µM

outcome, inactive:
O=C(COC(=O)c1cc([N+](=O)[O-])ccc1Cl)NC1C2CC3CC(C2)CC1C3 (stereo not given)
CS(=O)(=O)c1ccc(-c2nnc(-c3ccccc3)o2)cc1[N+](=O)[O-]
O=C(COC(=O)c1cccc([N+](=O)[O-])c1)NC1C2CC3CC(C2)CC1C3 (stereo not given)
O=C(COC(=O)c1ccc2ncsc2c1)NC(=O)C1CCCCC1
CS(=O)(=O)c1ccc(-c2nnc(-c3ccccc3)s2)cc1[N+](=O)[O-]
C[S+](=O)([O-])c1ccc(C(=O)OCC(=O)N2CCNC(=O)C2)cc1[N+](=O)[O-]
CC(=O)Nc1cccc(C(=O)OCC(=O)NC(=O)C2CCCCC2)c1
CCN1CCN(C(=O)COC(=O)c2ccc(S(C)(=O)=O)c([N+](=O)[O-])c2)C(C)C1 (stereo not given)
O=C(COC(=O)c1cccc([N+](=O)[O-])c1Cl)NC1C2CC3CC(C2)CC1C3 (stereo not given)
CS(=O)(=O)c1ccc(C(=O)OCC(=O)N2CCOCC2)cc1[N+](=O)[O-]
O=C(COC(=O)c1ccc(C(F)(F)F)cc1)NC(=O)C1CCCCC1
Cc1ccccc1NC(=O)COC(=O)c1ccc(S(C)(=O)=O)c([N+](=O)[O-])c1
CC(=O)c1cccc(NC(=O)COC(=O)c2ccc(S(C)(=O)=O)c([N+](=O)[O-])c2)c1
CCN1CCN(C(=O)COC(=O)c2ccc(S(C)(=O)=O)c([N+](=O)[O-])c2)CC1C (stereo not given)
CS(=O)(=O)c1ccc(C(=O)OCC(=O)NCC2CCCO2)cc1[N+](=O)[O-] (stereo not given)
